From PubChem BioAssay (Tox21)
Inconclusive results are not listed. Values without a mark were called inactive. Calls of active or inactive are those of the source. Calls come from the whole dose curve; as a rule, active = well fitted inhibition curve with a large enough effect in the repeat runs; inconclusive = weak or mixed curves; inactive = flat fitted curve, though single readings scatter.

Target: Luciferin 4-monooxygenase (Photinus pyralis) (UniProt P08659)
Assay: qHTS assay to identify small molecule inhibitors of firefly luciferase (AID 1224835); note: nearly all actives have a fitted effect of over 25% in size
Details: purified P. pyralis luciferase, luminescence inhibition; series mostly up to 115 µM; activity change, negative = inhibition: at the top concentration
Excerpt: U.S. Tox21 Program National Center for Advancing Translational Sciences [NCATS] NIH Chemical Genomics Center [NCGC] U.S. Environmental Protection Agency [EPA] National Institutes of Environmental Health Sciences [NIEHS] National Toxicology Program [NTP] U.S. Food and Drug Administration [FDA] Tox21 Assay Overview: Firefly (Photinus pyralis) luciferase is one of the most commonly used transcriptional reporters. Firefly luciferase reporter-gene assays are generally considered one of the most sensitive assay types (Wood, 1995; Wood, 1998). However, it was initially observed, in 1991, by Thompson et al., that compounds that resemble the substrates of firefly luciferase (FLuc) can act as competitive inhibitors of the enzyme, and that these compounds, upon interaction with luciferase in the cell, can actually stabilize the protein and increase its half-life. Previous profiling work by other groups to determine the prevalence of compounds that affect FLuc enzymatic activity (PubChem AID 411) identified that ~3% of the MLSMR library (then at ~72K) inhibited FLuc. […] Thus the Tox21 10K library is profiled for activity against FLuc using a biochemical assay of purified FLuc and KM concentrations of FLuc substrates (D-luciferin and ATP).
These assay plates were then treated with 23nL of compound or DMSO using a Kalypsys pin tool, which allows for delivery of a 6-point interplate titration of each compound to the assay plate (quantitative HTS.) 1 uL of firefly luciferase mix (containing 50 mM Tris acetate, pH 7.6, 0.04 uM P. pyralis luciferase, 0.01% Tween, 0.05% BSA and dH2O) was then delivered by FRD to each well. Luciferase activity was then measured using a ViewLux CCD imager.
% is set by controls: 0 for no effect and ±100 for the full control effect.

Sequence of Luciferin 4-monooxygenase (Photinus pyralis) (P08659 whole entry, looked up): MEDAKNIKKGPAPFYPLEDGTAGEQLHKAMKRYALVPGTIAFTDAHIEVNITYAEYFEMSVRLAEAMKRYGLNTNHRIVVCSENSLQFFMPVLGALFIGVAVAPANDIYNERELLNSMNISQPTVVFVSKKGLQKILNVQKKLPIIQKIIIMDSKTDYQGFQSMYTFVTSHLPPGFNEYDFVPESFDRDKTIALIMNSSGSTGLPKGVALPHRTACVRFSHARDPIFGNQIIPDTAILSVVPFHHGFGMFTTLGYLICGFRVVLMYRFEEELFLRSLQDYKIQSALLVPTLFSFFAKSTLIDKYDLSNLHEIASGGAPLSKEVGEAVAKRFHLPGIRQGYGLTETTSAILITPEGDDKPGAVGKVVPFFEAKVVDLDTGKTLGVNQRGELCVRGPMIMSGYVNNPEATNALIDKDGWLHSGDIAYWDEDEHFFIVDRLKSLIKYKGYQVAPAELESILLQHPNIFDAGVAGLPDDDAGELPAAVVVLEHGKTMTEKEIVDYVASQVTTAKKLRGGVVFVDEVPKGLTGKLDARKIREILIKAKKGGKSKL

| SMILES | activity change, negative = inhibition | Potency |
| --- | --- | --- |
| CC1=CC=C(C(C)C)CC1 | 1.51% |  |
| CC(=O)NO | 10.2% [at 52.9 µM] |  |
| CCN(CC)c1ccc2c(-c3ccccc3C(=O)O)c3ccc(=[N+](CC)CC)cc-3oc2c1 |  | 11.2 µM (active) |
| CCCCCCCCCCCCN1CCCCCC1=O | -11.2% |  |
| c1ccc(-c2ccccn2)nc1 | 2.14% |  |
| CCCCC(CC)COC(=O)CCCCCCCCC(=O)OCC(CC)CCCC (stereo not given) | 2.94% |  |
| C#Cc1cccc(Nc2ncnc3cc(OCCOC)c(OCCOC)cc23)c1 | 4.31% [at 52.9 µM] |  |
| Brc1c2ccccc2c(Br)c2ccccc12 | 2.43% [at 10.5 µM] |  |
| COC(=O)c1ccc(I)cc1S(=O)(=O)NC(=O)Nc1nc(C)nc(OC)n1 | 0.0312% |  |
| CCCC(=O)Nc1ccc(O)c(C(C)=O)c1 | 1.46% [at 52.9 µM] |  |
| CCCn1cnc2c1c(=O)n(CCCCC(C)=O)c(=O)n2C | 0.319% [at 52.9 µM] |  |
| O=[N+]([O-])c1ccc2[nH]ncc2c1 | 1.48% |  |
| OCc1cc(C(O)CNCCCCCCOCCCCc2ccccc2)ccc1O (stereo not given) | -10.4% [at 52.9 µM] |  |
| C=CC(=O)OCCOCCOCCOCCOC(=O)C=C |  | inactive |
| Clc1ccc(Cn2c(CN3CCCC3)nc3ccccc32)cc1 | 5.95% [at 52.9 µM] |  |
| COc1ccc(C(=O)Nc2nc3ccccc3c(NCc3ccccc3)c2C#N)cc1 | 0.307% |  |
| Cc1cccc(C)c1OCC(=O)N[C@@H](Cc1ccccc1)[C@@H](O)C[C@H](Cc1ccccc1)NC(=O)[C@H](C(C)C)N1CCCNC1=O | 0.556% [at 52.9 µM] |  |
| OC(C#CCN1CCCC1)(c1ccccc1)c1ccccc1 | 3.81% [at 52.9 µM] |  |
| CC1(c2ccccc2)OC(C(=O)O)=CC1=O (stereo not given) | 0.022% [at 52.9 µM] |  |
| NCCCN1CCOCC1 | 2.38% |  |

| SMILES | activity change, negative = inhibition | Potency |
| --- | --- | --- |
| CCOCC(O)COc1ccc(NC(=O)CC[S+](C)C)cc1 (stereo not given) | -0.0788% [at 52.9 µM] |  |
| CC(=O)c1cccc([N+](=O)[O-])c1 | 1.91% |  |
| C/C=C(/C(=C/C)c1ccc(OC(C)=O)cc1)c1ccc(OC(C)=O)cc1 | 1.38% [at 52.9 µM] |  |
| CC(C)C[C@H]1C(=O)N2CCC[C@H]2[C@]2(O)O[C@](NC(=O)[C@@H]3C=C4c5cccc6[nH]c(Br)c(c56)C[C@H]4N(C)C3)(C(C)C)C(=O)N12 | -1.53% [at 52.9 µM] |  |
| CNCCCN1c2ccccc2CCc2ccccc21 | 2.46% [at 52.9 µM] |  |
| CN(C)CCN(Cc1ccc(Cl)cc1)c1ccccn1 | 2.25% [at 52.9 µM] |  |
| CC1=CCCC(C)(C)C12CCC(C)O2 (stereo not given) | 1.22% |  |
| C[N+]1(CC2COC(c3ccccc3)(C3CCCCC3)O2)CCCCC1 (stereo not given) | 0.981% [at 52.9 µM] |  |
| CCCCC(=O)OCC(=O)[C@H]1[C@H](C)C[C@H]2[C@@H]3C[C@H](F)C4=CC(=O)C=C[C@]4(C)[C@@]3(F)[C@@H](O)C[C@@]21C | -2.3% [at 52.9 µM] |  |
| O=C(O)c1ccc(-n2nc(-c3ccccc3O)nc2-c2ccccc2O)cc1 | 1.07% [at 52.9 µM] |  |
| CCOC(=O)C(F)(F)F | 5.9% |  |
| Cc1cccc(C)c1NC(=O)CN(CC(=O)O)CC(=O)O | -0.0831% [at 52.9 µM] |  |
| CCC(C)c1cc(C(C)(C)C)c(O)c(C(C)(C)C)c1 (stereo not given) | 3.25% |  |
| Cc1oc2c(NC(=O)c3c(Cl)cccc3Cl)cccc2c1C(C)(C)O | -11.5% |  |
| C#CCN(C)CCCOc1ccc(Cl)cc1Cl |  | 15.5 µM (active) |
| C=C1C(=C/C=C2\CCC[C@]3(C)[C@@H]([C@H](C)/C=C/[C@@H](O)C4CC4)CC[C@@H]23)C[C@@H](O)C[C@@H]1O | 5.06% [at 52.9 µM] |  |
| Nc1cccc([N+](=O)[O-])c1 | -2.84% |  |
| Nc1ccccc1S(=O)(=O)c1ccccc1 | 1.84% |  |
| COc1ccc(C)cc1[N+](=O)[O-] | -1.52% |  |
| NC(=O)C(c1ccccc1)(c1ccccc1)[C@@H]1CCN(CCc2ccc3c(c2)CCO3)C1 | -3.13% [at 52.9 µM] |  |
